The campaign covered roughly 5,500 compounds. About 2,000 (36%) were called active. Roughly 18% stayed inconclusive and do not appear here. No stated cut-off is given here; in the data, active means normalized growth mostly below about 0.91 (no sharp cut-off); inconclusive means no clear call, values can overlap the other calls; inactive means mostly above about 0.92. Some of the results follow.
Experiment: chemical genetic growth profiling, strain panel (AID 1159580);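 further: tested at 20 µM; growth read once vehicle control cultures reached saturation at 30 °C; 1 = growth at the plate median or of vehicle wells; lower values mean less growth of the strain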
Settings: growth OD

Measured: normalized growth

CNCc1ccccc1
inactive: S. cerevisiae deletion strains, locus YJR066W, strain TOR1, hits give low values 0.978 | S. cerevisiae deletion strains, locus YKL009W, strain mrt4, hits give low values 0.999 | S. cerevisiae deletion strains, locus YKL068W, hits give low values 0.981 | S. cerevisiae deletion strains, locus YKL085W, strain MDH1 (second series), hits give low values 0.976 | S. cerevisiae deletion strains, locus YKL085W, strain MDH1, hits give low values 0.976 | S. cerevisiae deletion strains, locus YKL160W, strain elf1, hits give low values 1 | S. cerevisiae deletion strains, locus YKL190W, strain CNB1, hits give low values 0.996 | S. cerevisiae deletion strains, locus YKR001C, strain vps1, hits give low values 1.04 | S. cerevisiae deletion strains, locus YKR026C, strain gcn3, hits give low values 1.03 | S. cerevisiae deletion strains, locus YKR091W, strain srl3, hits give low values 1.02 | S. cerevisiae deletion strains, locus YLL001W, strain dnm1, hits give low values 1.02 | S. cerevisiae deletion strains, locus YLL026W, hits give low values 1.01 | S. cerevisiae deletion strains, locus YLL041C, strain sdh2, hits give low values 1.02 | S. cerevisiae deletion strains, locus YLR027C, strain aat2, hits give low values 0.997 | S. cerevisiae deletion strains, locus YLR039C, strain RIC1, hits give low values 1.01 | S. cerevisiae deletion strains, locus YLR058C, strain SHM2, hits give low values 0.973 | S. cerevisiae deletion strains, locus YLR102C, strain apc9, hits give low values 0.99 | S. cerevisiae deletion strains, locus YLR113W, strain HOG1, hits give low values 0.981 | S. cerevisiae deletion strains, locus YLR221C, strain rsa3, hits give low values 1.01 | S. cerevisiae deletion strains, locus YLR258W, strain gsy2, hits give low values 1.03 | S. cerevisiae deletion strains, locus YLR262C, strain YPT6 (second series), hits give low values 1.01 | S. cerevisiae deletion strains, locus YLR262C, strain YPT6, hits give low values 1 | S. cerevisiae deletion strains, locus YLR268W, strain sec22, hits give low values 1.03 | S. cerevisiae deletion strains, locus YLR320W, strain mms22, hits give low values 1.02 | S. cerevisiae deletion strains, locus YLR330W, strain CHS5, hits give low values 0.999 | S. cerevisiae deletion strains, locus YLR342W, strain FKS1 (second series), hits give low values 1.05 | S. cerevisiae deletion strains, locus YLR342W, strain FKS1, hits give low values 1.02 | S. cerevisiae deletion strains, locus YLR357W, strain rsc2, hits give low values 1.02 | S. cerevisiae deletion strains, locus YLR370C, strain arc18, hits give low values 1.02 | S. cerevisiae deletion strains, locus YLR371W, strain rom2, hits give low values 0.999 | S. cerevisiae deletion strains, locus YLR384C, strain iki3, hits give low values 1 | S. cerevisiae deletion strains, locus YLR418C, strain cdc73, hits give low values 0.991 | S. cerevisiae deletion strains, locus YML016C, strain PPZ1, hits give low values 0.996 | S. cerevisiae deletion strains, locus YML032C, strain rad52, hits give low values 0.949 | S. cerevisiae deletion strains, locus YML120C, strain ndi1, hits give low values 1.02 | S. cerevisiae deletion strains, locus YML124C, strain tub3, hits give low values 0.983 | S. cerevisiae deletion strains, locus YMR058W, strain fet3, hits give low values 0.97 | S. cerevisiae deletion strains, locus YMR078C, strain ctf18, hits give low values 0.987 | S. cerevisiae deletion strains, locus YMR125W, strain sto1, hits give low values 1.02 | S. cerevisiae deletion strains, locus YMR129W, hits give low values 1.02 | S. cerevisiae deletion strains, locus YMR205C, strain PFK2, hits give low values 1.03 | S. cerevisiae deletion strains, locus YMR223W, strain ubp8, hits give low values 0.969 | S. cerevisiae deletion strains, locus YMR231W, strain pep5, hits give low values 0.99 | S. cerevisiae deletion strains, locus YMR263W, strain SAP30, hits give low values 0.992 | S. cerevisiae deletion strains, locus YMR307W, strain GAS1, hits give low values 0.914 | S. cerevisiae deletion strains, locus YNL067W, strain RPL9B, hits give low values 0.984 | S. cerevisiae deletion strains, locus YNL071W, strain lat1, hits give low values 1.03 | S. cerevisiae deletion strains, locus YNL153C, strain GIM3, hits give low values 0.978 | S. cerevisiae deletion strains, locus YNL183C, strain NPR1, hits give low values 0.91 | S. cerevisiae deletion strains, locus YNL209W, strain ssb2, hits give low values 1.01 | S. cerevisiae deletion strains, locus YNL233W, strain BNI4, hits give low values 1.01 | S. cerevisiae deletion strains, locus YNL248C, strain rpa49, hits give low values 1.03 | S. cerevisiae deletion strains, locus YNL250W, strain rad50, hits give low values 0.981 | S. cerevisiae deletion strains, locus YNL271C, strain bni1, hits give low values 0.994 | S. cerevisiae deletion strains, locus YNL298W, strain CLA4, hits give low values 0.988 | S. cerevisiae deletion strains, locus YNL307C, strain MCK1, hits give low values 1.01 | S. cerevisiae deletion strains, locus YNL322C, strain KRE1 (second series), hits give low values 1.02 | S. cerevisiae deletion strains, locus YNL322C, strain KRE1, hits give low values 0.994 | S. cerevisiae deletion strains, locus YNR049C, strain mso1, hits give low values 1.02 | S. cerevisiae deletion strains, locus YNR052C, strain pop2, hits give low values 0.991 | S. cerevisiae deletion strains, locus YOL006C, strain TOP1, hits give low values 1.1 | S. cerevisiae deletion strains, locus YOL012C, strain htz1 1.52 | S. cerevisiae deletion strains, locus YOL147C, strain pex11, hits give low values 0.989 | S. cerevisiae deletion strains, locus YOR001W, strain rrp6, hits give low values 1.01 | S. cerevisiae deletion strains, locus YOR061W, strain CKA2, hits give low values 0.983 | S. cerevisiae deletion strains, locus YOR069W, strain VPS5, hits give low values 1 | S. cerevisiae deletion strains, locus YOR070C, strain gyp1, hits give low values 1.01 | S. cerevisiae deletion strains, locus YOR080W, strain dia2, hits give low values 1.02 | S. cerevisiae deletion strains, locus YOR083W, strain WHI5, hits give low values 1.01 | S. cerevisiae deletion strains, locus YOR106W, strain vam3, hits give low values 1.04 | S. cerevisiae deletion strains, locus YOR136W, strain idh2, hits give low values 0.996 | S. cerevisiae deletion strains, locus YOR144C, strain elg1, hits give low values 0.991 | S. cerevisiae deletion strains, locus YOR184W, strain ser1, hits give low values 1 | S. cerevisiae deletion strains, locus YOR231W, strain MKK1, hits give low values 0.987 | S. cerevisiae deletion strains, locus YOR265W, strain rbl2, hits give low values 1.01 | S. cerevisiae deletion strains, locus YOR270C, strain vph1, hits give low values 1.08 | S. cerevisiae deletion strains, locus YOR290C, strain snf2, hits give low values 1.02 | S. cerevisiae deletion strains, locus YOR316C, strain cot1, hits give low values 0.986 | S. cerevisiae deletion strains, locus YPL051W, strain arl3, hits give low values 1 | S. cerevisiae deletion strains, locus YPL055C, strain LGE1, hits give low values 0.993 | S. cerevisiae deletion strains, locus YPL078C, strain atp4, hits give low values 1.02 | S. cerevisiae deletion strains, locus YPL106C, strain sse1, hits give low values 1.01 | S. cerevisiae deletion strains, locus YPL240C, strain hsp82, hits give low values 1.02 | S. cerevisiae deletion strains, locus YPL241C, strain CIN2, hits give low values 0.995 | S. cerevisiae deletion strains, locus YPL256C, strain CLN2, hits give low values 0.973 | S. cerevisiae deletion strains, locus YPR119W, strain clb2, hits give low values 0.991 | S. cerevisiae deletion strains, locus YPR141C, strain kar3, hits give low values 0.975 | S. cerevisiae deletion strains, locus YPR163C, strain tif3, hits give low values 0.979 | S. cerevisiae deletion strains, locus YPR167C, strain met16, hits give low values 0.982 | S. cerevisiae deletion strains, strain wtn01, hits give low values 1.06 | S. cerevisiae strains, strain wild type, hits give low values 0.992

From PubChem BioAssay AID1159580 (chemical genetic matrix, 2015)
